Several values for one entry are separate records, joined by “and”; a condition that tells them apart may be missing. Equal entries are not always repeated. Compounds without any hit were thinned out: in the full panel of roughly 83,000, 20% have a hit.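 For each line, cells grew in 96-well plates with the test compound present at a single concentration for 48 hours.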 Activity calls are given as the source filed them. Rule for the calls: active = growth percent below 10; inactive = the rest.
What was measured:
Assay in all cases: NCI-60 one-dose screen, 48 h (100 = growth as untreated, 0 = no growth, -100 = all killed)
DU-145 prostate = tested on: DU-145 prostate
K-562 leukemia = tested on: K-562 leukemia
MALME-3M melanoma = tested on: MALME-3M melanoma
MDA-MB-231 breast = tested on: MDA-MB-231 breast
RXF 393 renal = tested on: RXF 393 renal
SF-268 CNS = tested on: SF-268 CNS
SF-295 CNS = tested on: SF-295 CNS
SF-539 CNS = tested on: SF-539 CNS
UACC-257 melanoma = conditions: 10 µM unless noted
M14 melanoma = tested on: M14 melanoma

Measured: growth

Oc1ccc(O)c(-c2ccccc2)c1
inactive: DU-145 prostate; 10 µM unless noted 77.6% | K-562 leukemia; 10 µM unless noted 30.4% | MALME-3M melanoma; 10 µM unless noted 84.6% | MDA-MB-231 breast; 10 µM unless noted 66% | RXF 393 renal; 10 µM unless noted 73.8% | SF-268 CNS; 10 µM unless noted 53.7% | SF-295 CNS; 10 µM unless noted 17.7% | SF-539 CNS; 10 µM unless noted 46.3% | UACC-257 melanoma 88.4% | M14 melanoma; 10 µM unless noted 65.9%

CCOc1ccc(/C=C\C(=O)O)cc1
inactive: DU-145 prostate; 10 µM unless noted 111% | K-562 leukemia; 10 µM unless noted 103% | MALME-3M melanoma; 10 µM unless noted 105% | MDA-MB-231 breast; 10 µM unless noted 108% | RXF 393 renal; 10 µM unless noted 138% | SF-268 CNS; 10 µM unless noted 115% | SF-295 CNS; 10 µM unless noted 103% | SF-539 CNS; 10 µM unless noted 110% | UACC-257 melanoma 109% | M14 melanoma; 10 µM unless noted 110%

C#CCOC(=O)C(N)CS (centres undefined)
inactive: DU-145 prostate; 10 µM unless noted 113% | K-562 leukemia; 10 µM unless noted 102% | MALME-3M melanoma; 10 µM unless noted 96.6% | MDA-MB-231 breast; 10 µM unless noted 84.2% | RXF 393 renal; 10 µM unless noted 106% | SF-268 CNS; 10 µM unless noted 96.4% | SF-295 CNS; 10 µM unless noted 96.5% | SF-539 CNS; 10 µM unless noted 86.6% | UACC-257 melanoma 107% | M14 melanoma; 10 µM unless noted 97.1%

C/C(CC(C)C)=N/NC(N)=S
inactive: DU-145 prostate; 10 µM unless noted 92.2% | K-562 leukemia; 10 µM unless noted 56.2% | MALME-3M melanoma; 10 µM unless noted 81.4% | MDA-MB-231 breast; 10 µM unless noted 100% | RXF 393 renal; 10 µM unless noted 108% | SF-268 CNS; 10 µM unless noted 88.8% | SF-295 CNS; 10 µM unless noted 84.3% | SF-539 CNS; 10 µM unless noted 105% | UACC-257 melanoma 74.4% | M14 melanoma; 10 µM unless noted 84.4%

Cn1c(-c2ccccc2)cc(=O)cc1-c1ccccc1
active: DU-145 prostate; 10 µM unless noted 3.58%
inactive: K-562 leukemia; 10 µM unless noted 99.8% | MALME-3M melanoma; 10 µM unless noted 122% | MDA-MB-231 breast; 10 µM unless noted 88.8% | RXF 393 renal; 10 µM unless noted 62% | SF-268 CNS; 10 µM unless noted 89.9% | SF-295 CNS; 10 µM unless noted 93.7% | SF-539 CNS; 10 µM unless noted 111% | UACC-257 melanoma 95.1% | M14 melanoma; 10 µM unless noted 97.7%

COc1ccccc1OCC(O)CO (centres undefined)
3.64% (active) and 96.5% (inactive): SF-295 CNS; 10 µM unless noted
inactive: DU-145 prostate; 10 µM unless noted 115% and 123% | K-562 leukemia; 10 µM unless noted 118% and 87.4% | MALME-3M melanoma; 10 µM unless noted 110% and 105% | MDA-MB-231 breast; 10 µM unless noted 114% and 111% | RXF 393 renal; 10 µM unless noted 110% and 111% | SF-268 CNS; 10 µM unless noted 100% and 114% | SF-539 CNS; 10 µM unless noted 92.3% and 121% | UACC-257 melanoma 102% and 105% | M14 melanoma; 10 µM unless noted 104% and 106%

CC(=O)Nc1ccc(OC(C)=O)cc1
2.32% (active) and 95.1% (inactive): SF-539 CNS; 10 µM unless noted
0.268% (active) and 103% (inactive): M14 melanoma; 10 µM unless noted
9.59% (active) and 105% (inactive): SF-295 CNS; 10 µM unless noted
-20.3% (active) and 111% (inactive): MDA-MB-231 breast; 10 µM unless noted
-5.2% (active) and 95.3% (inactive): RXF 393 renal; 10 µM unless noted
8.26% (active) and 106% (inactive): K-562 leukemia; 10 µM unless noted
-16.4% (active) and 109% (inactive): DU-145 prostate; 10 µM unless noted
inactive: MALME-3M melanoma; 10 µM unless noted 44.4% and 111% | SF-268 CNS; 10 µM unless noted 23.1% and 103% | UACC-257 melanoma 55.4% and 102%

CCOC(=O)c1ccc(C(=N)N)cc1
inactive: DU-145 prostate; 10 µM unless noted 106% | K-562 leukemia; 10 µM unless noted 101% | MALME-3M melanoma; 10 µM unless noted 108% | MDA-MB-231 breast; 10 µM unless noted 120% | RXF 393 renal; 10 µM unless noted 95.4% | SF-268 CNS; 10 µM unless noted 104% | SF-295 CNS; 10 µM unless noted 101% | SF-539 CNS; 10 µM unless noted 105% | UACC-257 melanoma 96.8% | M14 melanoma; 10 µM unless noted 108%

O=C1CCC(=O)N1CC1CC2CCC1C2 (centres undefined)
inactive: DU-145 prostate; 10 µM unless noted 127% and 98.7% | K-562 leukemia; 10 µM unless noted 71.2% and 94.1% | MALME-3M melanoma; 10 µM unless noted 98.1% and 87.7% | MDA-MB-231 breast; 10 µM unless noted 98.8% | RXF 393 renal; 10 µM unless noted 105% and 106% | SF-268 CNS; 10 µM unless noted 100% and 95.2% | SF-295 CNS; 10 µM unless noted 83.4% and 90.2% | SF-539 CNS; 10 µM unless noted 101% and 87.8% | UACC-257 melanoma 104% and 83.5% | M14 melanoma; 10 µM unless noted 103% and 95.6%

CS(=O)(=O)c1nsc(N)n1
inactive: DU-145 prostate; 10 µM unless noted 109% | K-562 leukemia; 10 µM unless noted 98.7% | MALME-3M melanoma; 10 µM unless noted 101% | MDA-MB-231 breast; 10 µM unless noted 106% | RXF 393 renal; 10 µM unless noted 108% | SF-268 CNS; 10 µM unless noted 100% | SF-295 CNS; 10 µM unless noted 104% | SF-539 CNS; 10 µM unless noted 102% | UACC-257 melanoma 84.9% | M14 melanoma; 10 µM unless noted 104%

CS/C(=C\c1ccc(C(=O)c2ccc(C)cc2)n1C)S(C)=O (centres undefined)
inactive: DU-145 prostate; 10 µM 110% | DU-145 prostate; 100 µM 88.1% | K-562 leukemia; 10 µM 44.4% | K-562 leukemia; 100 µM 26.3% | MALME-3M melanoma; 10 µM 95% | MALME-3M melanoma; 100 µM 69.3% | MDA-MB-231 breast; 10 µM 89.6% | MDA-MB-231 breast; 100 µM 85.6% | RXF 393 renal; 10 µM 101% | RXF 393 renal; 100 µM 73.2% | SF-268 CNS; 10 µM 112% | SF-268 CNS; 100 µM 93.2% | SF-295 CNS; 10 µM 60.7% | SF-295 CNS; 100 µM 62.2% | SF-539 CNS; 10 µM 91.3% | SF-539 CNS; 100 µM 80.4% | UACC-257 melanoma 64.6% [100 µM] | M14 melanoma; 10 µM 103% | M14 melanoma; 100 µM 69%
